Many of the other results were omitted from the sample, so hits are more common in it than they were.
ALR H2O2 inh: blocks human ALR sulfhydryl oxidase activity; P55789; purified ALR, DTT oxidation, H2O2 HRP-luminol luminescence; inhibition, % (concentration not given with the values); 290,000 compounds, 3.8% hits; AID 485317;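 active means mean replicate inhibition above about 79%, with every replicate also reaching it, limit read from the data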
Target sequence (P55789 whole entry, looked up): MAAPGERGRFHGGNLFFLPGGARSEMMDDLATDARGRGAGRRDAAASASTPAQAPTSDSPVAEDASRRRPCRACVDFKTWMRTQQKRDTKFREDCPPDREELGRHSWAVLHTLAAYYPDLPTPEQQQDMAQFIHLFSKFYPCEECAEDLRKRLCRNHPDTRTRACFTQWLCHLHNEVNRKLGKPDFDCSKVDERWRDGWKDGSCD
HDAC3 inh: inhibitors of human histone deacetylase 3. recombinant HDAC3, fluorogenic peptide/trypsin coupled, fluorescence. inhibition, % at 8.3 µM. 320,000 compounds, 0.15% hits; in the data active means inhibition above about 26%, passing the limit was not always enough
NPR2 activator: GC-B (human) receptor activation; P20594; activation, % at 10 µM; 370,000 compounds, 0.11% hits; AID 1920062; HEK293-GC-B cells, CNP EC30, cGMP TR-FRET; 0% at EC30 CNP, 100% saturating CNP;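 active means activation at 10 µM reaching about 35% in either raw or pattern-adjusted values, limit read from the data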
NPR1 activator: GC-A (human) enzyme activation; 370,000 compounds, 0.14% hits; activation, % at 10 µM; AID 1671463; P16066; HEK293 GC-A cells, cGMP TR-FRET, EC30 ANP; 0% at EC30 ANP, 100% saturating ANP; in the data active means activation above about 40%
Numbers stand for hits; – = inactive; ? = inconclusive; · = no result given.

SMILES	ALR H2O2 inh	HDAC3 inh	NPR2 activator	NPR1 activator
Cc1ccc(N2C(=O)NC(=O)/C(=C\C=C\c3ccco3)C2=O)cc1C	96	–	–	–
Cc1ccccc1OP(=O)(Oc1ccccc1C)N1CCOCC1	·	·	–	–
Cc1ccc(N2C(=O)NC(=O)/C(=C/c3ccc(-c4ccc(C(=O)O)c(Cl)c4)o3)C2=O)cc1	97	–	–	–
CCN(CC)C(=O)Cn1cc(/C=C2\C(=O)NC(=O)N(c3ccccc3F)C2=O)c2ccccc21	–	–	–	44
O=C(O)C1Cc2ccccc2N2CCCC12 (stereo not drawn)	92	–	–	–
O=C1NC(=O)C(=Cc2ccc(-c3ccc(F)cc3O)o2)C(=O)N1	98	–	–	57
O=C1NC(=O)N(Cc2ccc(F)cc2)C(=O)/C1=C/c1cccs1	?	–	–	–
O=[N+]([O-])c1cc(O)c(O)c([N+](=O)[O-])c1	92	–	–	–
CCn1cc(CN2CCCC(C(=O)c3sccc3C)C2)cn1 (stereo not drawn)	–	–	–	–
O=C1NC(=S)N(c2ccc(Cl)cc2)C(=O)/C1=C/N1CCN(C(=O)c2ccco2)CC1	97	–	–	–
COc1cc(/C=C2\C(=O)NC(=O)N(c3ccccc3)C2=O)cc(OC)c1O	91	–	–	–
CC/C(=N\N1CCN(C)CC1)c1c(O)[nH]c(=O)[nH]c1=O	·	–	–	–
CCN1CCN(CC(c2ccccc2)c2ccccc2)CC1	–	–	–	–
O=c1[nH]c(=O)n(CCc2ccccc2)c(O)c1C=NC1CC1	–	–	–	–
O=C(O)Cn1cc(/C=C2\C(=O)NC(=O)N(c3ccc(Cl)cc3)C2=O)c2ccccc21	–	–	–	–
Cc1ccc(N2C(=O)NC(=O)/C(=C\C=C\c3ccco3)C2=O)cc1	–	–	–	–
CCCCn1c(O)c(/C=N/NC(=O)c2ccncc2)c(=O)[nH]c1=S	99	–	–	–
Oc1ccc(C(=C(Cl)Cl)c2ccc(O)cc2)cc1	86	–	·	·
COc1cc(CC(=O)N2C[C@H]3C[C@@H](C2)c2cccc(=O)n2C3)cc(OC)c1OC	–	–	–	–
C/C(=N\NC(=O)c1ccccc1O)c1c(O)n(C2CCCCC2)c(=O)[nH]c1=O	–	–	–	–
Oc1ccc(CC2CC3CCN2CC3)cc1O (stereo not drawn)	99	–	–	–
ClCCNc1nc2ccc(Cl)cc2[nH]1	98	–	–	–
CCOC(=O)C1=Nc2ccccc2/C1=C\c1c(O)n(C)c(=O)n(C)c1=O	98	–	–	–
C/C(=N\Nc1ccccc1)c1c(O)n(C)c(=O)n(C)c1=O	99	–	–	–
CN(C)c1ccc(/C=C/[N+](=O)[O-])cc1	98	–	–	–
SMILES	ALR H2O2 inh	HDAC3 inh	NPR2 activator	NPR1 activator
CN1CCC(N(C)c2ccc(C(N)=O)cc2[N+](=O)[O-])CC1	–	–	–	–
O/N=C/c1c[nH]c2ccccc12	·	–	–	–
COC(=O)C1=C(C(=O)OC)SC2(S1)C(C(=O)OC)=C(C(=O)OC)Sc1c2ssc1=O	·	·	65	43
CC(C)=CCN1CC[C@@]2(C)c3cc(O)ccc3C[C@@H]1C2C (stereo partly drawn)	·	·	–	–
C/C(=N\NC(=O)c1ccccc1)c1c(O)n(C2CCCCC2)c(=O)[nH]c1=O	93	–	–	–
CN1C(=O)C(Cc2ccccc2)C(=O)N(C)C1=O	·	·	–	–
CC(Cc1ccccc1Sc1ccccc1)N(C)C (stereo not drawn)	–	–	–	–
COc1cc(C(=O)OC2C[C@H]3CC[C@@H](C2)N3C)ccc1O (stereo partly drawn)	–	–	–	–
Cn1c(O)c(C(=O)c2ccccc2)c(=O)n(C)c1=O	–	–	–	–
COC(=O)C1=C(c2ccc(OC)c(OC)c2)C[C@@H]2CC[C@H]1N2C(=O)NCc1cc(C)oc1C(F)(F)F	–	–	–	–
Cc1c(CCC(=O)N2C[C@H]3C[C@@H](C2)c2cccc(=O)n2C3)c(=O)oc2c(C)c(O)ccc12	·	·	–	–
Cc1c(CC(=O)N2C[C@H]3C[C@@H](C2)c2cccc(=O)n2C3)c(=O)oc2c(C)c(O)ccc12	89	–	–	–
CCC(C)N1C(=O)/C(=C\c2cc3c4c(c2)CCCN4CCC3)C(=O)NC1=S (stereo not drawn)	99	–	–	–
COC(=O)C1(F)C(=O)NC(=O)NC1O (stereo not drawn)	·	·	–	–
O=C1NC(=O)N(Cc2ccccc2Cl)C(=O)/C1=C/c1cccs1	97	–	–	–
O=C(CNCc1c(F)cccc1F)N1CCC2(CC1)OCCO2	·	·	–	–
Cc1ccc(N2C(=O)NC(=O)/C(=C\c3cc(C)n(-c4cc(C(=O)O)cc(C(=O)O)c4)c3C)C2=O)cc1	–	–	–	–
CCN(CC)c1ccc(N=Cc2c(O)n(CCc3ccc(OC)c(OC)c3)c(=O)[nH]c2=O)cc1	·	–	–	–
C[C@H](NC(=O)OCc1ccccc1)C(=O)NC(Cc1ccccc1)P(=O)(Oc1ccccc1)Oc1ccccc1 (stereo partly drawn)	·	·	–	–
COC(=O)C1=C(c2ccc(OC(F)(F)F)cc2)C[C@@H]2CC[C@H]1N2C(=O)NC(C)C	–	–	–	–
CN1/C(=C\C=C\C2=[N+](C)c3ccc4ccccc4c3C2(C)C)C(C)(C)c2ccccc21	·	–	·	·
C=CC1CN2CCC1CC2C(OC(C)=O)c1ccnc2ccc(OC)cc12 (stereo not drawn)	–	–	–	–
CCN1/C(=C/C=C/C2=[N+](CC)c3ccccc3C2(C)C)C(C)(C)c2ccccc21	·	·	43	–
Cc1ccc(N2C(=O)NC(=O)/C(=C\c3cc(C)n(-c4ccc(C(=O)O)cc4)c3C)C2=O)cc1	97	–	–	–
Cc1ccc(-[n+]2c(Cc3nn(-c4ccccc4)c(C)[n+]3-c3ccc(C)cc3)nn(-c3ccccc3)c2C)cc1	·	·	–	–
SMILES	ALR H2O2 inh	HDAC3 inh	NPR2 activator	NPR1 activator
O=C1NC(=O)C(=Cc2ccc(Sc3ccccc3)o2)C(=O)N1	–	–	49	51
O=C1C2CCN(CC2)C1Cc1ccccc1O (stereo not drawn)	–	–	–	–
CCOP(=O)(OCC)C(O)c1ccc(N(C)C)cc1 (stereo not drawn)	86	–	–	–
CCN(CC)c1ccc(N=Cc2c(O)n(-c3cc(OC)ccc3OC)c(=O)[nH]c2=O)cc1	95	–	–	–
CCN(CC)c1ccc(CN(C)CCc2ccc(OC)c(OC)c2)cc1	99	–	–	–
Cn1c(O)c(/C=N/NC(=O)c2ccncc2)c(=O)[nH]c1=S	–	–	–	–
CC(=O)N1CC(=O)Nc2ccc(Cl)cc2C1c1ccccc1 (stereo not drawn)	–	–	–	–
COC(=O)c1ccccc1OP1(=O)COc2ccccc2OC1	99	–	–	–
O=C1NC(=O)N(c2ccccc2)C(=O)/C1=C/C=C/c1ccco1	97	–	–	–
